Beta2AR agonist: agonists of human beta-2 adrenergic receptor inducing internalization; P07550; AID 504454; hit rate 0.43% among 340,000; Am2.2-beta2AR cells, FAP receptor internalization, flow cytometry; response, % (test concentration not listed);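 active means response above a set limit, near 3 SD of response in nonfluorescent compounds, cut at about 42% in these data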
Target sequence (P07550 whole entry, looked up): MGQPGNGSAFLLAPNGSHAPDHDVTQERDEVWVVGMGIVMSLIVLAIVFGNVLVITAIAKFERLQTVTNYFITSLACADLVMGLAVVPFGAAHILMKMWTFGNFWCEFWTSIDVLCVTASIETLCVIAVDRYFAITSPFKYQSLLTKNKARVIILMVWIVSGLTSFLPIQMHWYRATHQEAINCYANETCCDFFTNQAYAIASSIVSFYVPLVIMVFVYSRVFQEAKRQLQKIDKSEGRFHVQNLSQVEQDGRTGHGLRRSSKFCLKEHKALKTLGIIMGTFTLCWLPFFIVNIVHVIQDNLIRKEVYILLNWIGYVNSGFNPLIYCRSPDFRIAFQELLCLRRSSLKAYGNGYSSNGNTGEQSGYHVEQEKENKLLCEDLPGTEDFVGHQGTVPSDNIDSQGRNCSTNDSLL
CF NFkB block: inhibitors of cystic fibrosis induced NF-kB. AID 588850. KKLEB NF-kB-GFP reporter, PAF-induced, GFP fluorescence overnight. inhibition, % at 5 µM. hit rate 0.86% among 360,000;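 active means at least 50% inhibition at 5 µM, scaled per plate between neutral and stimulator controls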;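 further: PAF is a Pseudomonas aeruginosa culture filtrate used as stimulus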
HIF-2a block: inhibitors of HIF-2a | 786-0 RCC cells HIF-2a reporter, luciferase luminescence, overnight | inhibition, % at 18.8 µM | hit rate 0.72% among 360,000 | AID 624352;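 active means inhibition of the luminescence signal of 40% or more relative to plate controls, in a single-dose primary screen at 18.75 µM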
Peg3 promoter: reduces Peg3 promoter-driven luciferase expression in HeLa. inhibition, % at 20 µM. hit rate 1.7% among 360,000. HeLa PEG-Prom luciferase reporter, luminescence, overnight;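 active means inhibition of at least 50% at 20 µM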
KKLEB cytotox: reduces viability of KKLEB cystic fibrosis airway cells | KKLEB CF airway cells viability, ATPlite luminescence, overnight; hits give low values; cells stimulated with P. aeruginosa culture filtrate | activity change (cytotoxicity), % at 5 µM | hit rate 0.36% among 360,000;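 active means corrected activity change at or below -50% at 5 µM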
TRPM1 prom inh: reduces MITF-dependent TRPM1 promoter luciferase signal; SK-MEL-5 TRPM1 promoter luciferase, 24 h; inhibition, % at 12.5 µM; hit rate 0.83% among 330,000; AID 488899;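 active means mean inhibition across replicates of 60% or more, whatever share of single replicates reaches that level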
Hits are given with their value; n = inactive; x = no result given. Rows were chosen to be rich in hits. Some 2.8% of all compounds tested hit in one or more screens of this group.

SMILES	Beta2AR agonist	CF NFkB block	HIF-2a block	Peg3 promoter	KKLEB cytotox	TRPM1 prom inh
COc1ccc(C2=Nn3c(nnc3-c3ccccc3C(F)(F)F)SC2)cc1OC1CCOC1 (stereo unspecified)	n	n	n	n	n	n
COC(=O)[C@@]1(Cc2ccc(F)cc2)[C@H]2c3cc(C(=O)N(C)C)n(CCCNc4ncc(C(F)(F)F)cc4Cl)c3C[C@H]2CN1C(=O)c1ccccc1	x	x	n	x	x	x
CCN1CCCC1CN(Cc1cc2ccc(C)cc2[nH]c1=O)C(=S)Nc1cccc(OC)c1 (stereo unspecified)	n	n	n	n	n	n
CC(=O)Nc1ccc(CNc2nc(NC(C)C)nc3cc(-c4ccccc4)sc23)cc1	x	n	n	64.6	-55.7	x
CCOc1ccc(-n2c(-c3ccc(Br)cc3)c[n+]3c2CCCCC3)cc1	n	n	n	n	n	62.9
COc1ccc(/C=N/n2cnc3c([nH]c4ccc(C)cc43)c2=O)cc1CN1CCCC1	n	n	n	77	n	83
CCCS(=O)(=O)NC(=O)C1(C)CCCN(C(=O)c2oc3ccccc3c2C)C1 (stereo unspecified)	x	n	n	n	n	x
COc1ccc(C=C(C(=O)c2ccccc2)C(=O)c2ccccc2)cc1	x	n	n	n	n	x
Cc1cc(NC2=CC(=O)C(=O)c3ccccc32)no1	n	86	n	n	n	84
CN1CCN([C@@H]2CS(=O)(=O)N[C@H]2COCc2ccccc2)CC1	x	n	n	n	n	x
O=C(O)CNC(=O)C(CS)Cc1ccccc1 (stereo unspecified)	n	55	n	n	n	n
COc1ccccc1N1CCN(c2ncnc3n[nH]c(Br)c23)CC1	x	x	n	x	x	x
CCN(CC)S(=O)(=O)c1ccc(N2CCOCC2)c(NC(=O)c2cccc3ccccc23)c1	n	n	n	n	n	n
CCCc1cc(=O)oc2c(CNc3ccc(OCC)cc3)c(O)ccc12	n	52.8	n	n	n	n
O=C(Nc1nc(-c2ccccn2)cs1)c1ccccc1-n1cnnn1	n	n	n	n	n	65
CC1=NC(=O)C(N=Nc2ccccc2)N1c1ccccc1 (stereo unspecified)	n	n	n	n	n	n
C#CCOCCOCCOCCNc1nc(N2CCN(C(=O)CCCCCCCCCCNC(=O)[C@H]([C@@H](C)CC)n3cc(CCCCN=C(N)N)nn3)CC2)nc(N2CCN(C(=O)CCCCCCCCCCNC(=O)[C@@H]([C@H](C)O)n3cc(C)nn3)CC2)n1	104	n	n	n	n	65
CCc1ccc2nc(N(CCCN(C)C)C(=O)c3ccc(S(=O)(=O)N4CCCC4)cc3)sc2c1	n	n	n	n	n	n
Cc1c(C(=O)Nc2cccc(Cl)c2)oc2ccc(S(=O)(=O)N3CCC4(CC3)OCCO4)cc12	n	n	n	57.9	n	n
CN1CCN(c2ccc(NC(=O)c3ccc(-c4ccc(Cl)cc4)o3)cc2)CC1	n	n	n	97.8	n	n
FC(F)(F)c1cc(CO[C@@H]2CCCN[C@@H]2c2ccccc2)cc(C(F)(F)F)c1	n	n	n	72	n	n
Cc1ccc(S(=O)(=O)n2ccc3c(OCCOCCSCC(NC(=O)OC(C)(C)C)C(=O)O)cccc32)cc1 (stereo unspecified)	n	n	n	n	n	n
Cc1cc(C)nc(Nc2nc(C(N)Cc3ccc(Cl)cc3)cs2)n1 (stereo unspecified)	x	n	n	91.9	n	x
O=C(CCc1nnc(-c2ccc(-c3ccccc3)cc2)o1)NCCc1ccccn1	n	n	40	n	n	n
CN1CCC(N(C)S(=O)(=O)c2ccc(NC(=O)c3ccc(S(=O)(=O)N(C)C)cc3)cc2)CC1	n	n	n	n	n	n
SMILES	Beta2AR agonist	CF NFkB block	HIF-2a block	Peg3 promoter	KKLEB cytotox	TRPM1 prom inh
Cn1nccc1C(=O)N/N=C/c1c(O)ccc2ccccc12	n	n	n	n	n	72
CC(Oc1ccc(Br)cc1)C(=O)Nc1nc(-c2ccccn2)cs1 (stereo unspecified)	n	n	n	n	n	67
COc1ccc(CCNCc2ccc(-c3ccccc3)cc2)cc1OC	n	n	n	87	n	n
CCCNC(=O)C1(C)CCN(C(=O)COc2ccc(Cl)cc2Cl)C1 (stereo unspecified)	x	n	n	n	n	x
CN(C)CCn1c(=N)n(CC(O)c2ccc(Cl)c(Cl)c2)c2ccccc21 (stereo unspecified)	n	n	n	n	n	n
CC1(c2nc3ccccc3[nH]2)c2ccccc2C(=O)N1Cc1ccccc1 (stereo unspecified)	x	x	n	x	x	x
O=C(CCc1ccccc1)NC1(Cc2ccccc2)CCN(CCc2cccs2)C1=O (stereo unspecified)	n	n	n	n	n	n
O=c1ccc2ccccc2c2ccccc12	x	65	95	103	n	x
Cc1ccccc1N=Nc1ccc(O)c2ncccc12	n	n	n	n	n	76
COc1ccc(N=Cc2c(O)ccc3ccccc23)cc1	n	n	n	n	n	n
CCCNC(=O)C1(C)CCCN(Cc2ccc(-c3ccccn3)cc2)C1 (stereo unspecified)	x	n	n	n	n	x
Cc1ccc(CNc2nc(NCc3ccccc3)nc3ccsc23)c(C)c1	x	n	n	n	n	x
CCc1nc2ccc(C(=O)NCc3cccs3)cn2c1N(CC)Cc1cccc(Br)c1	x	n	n	57	n	x
Cc1ccc(C(=O)NNC(=O)CSc2nnc3c(n2)[nH]c2ccc(F)cc23)cc1	n	n	n	55.1	n	n
O=C(c1ccc(Cl)c(S(=O)(=O)N2CCc3ccccc32)c1)N1CCN(c2ccccc2O)CC1	n	n	n	69	n	n
CCOC(=O)N1CCN(C2=C(NS(=O)(=O)c3ccc(C)cc3)C(=O)c3ccccc3C2=O)CC1	n	54	n	n	n	n
O=C(CSc1nc2ccccc2c(=O)n1CCCN1CCOCC1)Nc1ccc(F)c(Cl)c1	n	n	n	n	n	n
O=C(c1ccccc1)c1cccc2ccccc12	n	n	n	n	n	n
O=S(=O)(Cc1ccccc1)N(O)c1ccccc1	77	n	n	n	n	n
Cc1cc(C)cc(N2C(=O)C=CC2=O)c1	n	89.0	n	106.2	n	n
COc1cc2c3nnc(-c4ccc(F)cc4)c-3cn(Cc3ccccc3F)c2cc1OC	n	n	n	110	n	92
CC1CCCC(C)N1C(=O)COC(=O)c1nn(C)c(=O)c2ccccc12 (stereo unspecified)	n	n	n	n	n	n
COC(=O)c1c(C)oc2ccc(N(C(=O)Oc3ccccc3)S(=O)(=O)c3ccc(Cl)c([N+](=O)[O-])c3)cc12	60	n	n	n	n	n
O=C(Nc1cccnc1)c1ccc(N2CCOCC2)c([N+](=O)[O-])c1	n	n	n	n	n	n
COC(=O)c1ccc2c(=O)n(CCCCCC(=O)N3CCN(c4ccccc4)CC3)c(=O)[nH]c2c1	n	n	n	n	n	n
O=C(CNC(=S)N(Cc1ccccc1)Cc1ccccc1F)NCc1ccc(Cl)cc1	n	n	n	52.1	n	n
CN(C)S(=O)(=O)c1cccc(NC(=S)N/N=C/c2cc(Br)ccc2O)c1	n	n	n	54	n	67
O=C(/C=C/c1ccco1)NC(=S)Nc1ccc(N2CCCC2)cc1	44	n	n	n	n	n
